This is a sample that favours compounds with a hit; in the whole collection about 3.6% have one here.
CF NFkB inh = cystic fibrosis NF-kB activation inhibition; KKLEB NF-kB-GFP reporter, PAF-induced, GFP fluorescence overnight; 0.86% of 360,000 active; AID 588850; inhibition, % at 5 µM;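 active = at least 50% inhibition at 5 µM, scaled per plate between neutral and stimulator controls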;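 note: PAF is a Pseudomonas aeruginosa culture filtrate used as stimulus; plate controls were PAF-stimulated DMSO wells for no effect and unstimulated DMSO wells for full effect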
Mdm2-MdmX inh = inhibitors of human Mdm2/MdmX interaction. O15151+Q00987. 3% of 330,000 active. AID 485346. inhibition, % at 8 µM. SaOS-2 split-luciferase Mdm2/MdmX complementation, luminescence;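 active = inhibition of at least 50% at 8 µM in the primary screen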
Target sequence (O15151 whole entry, looked up): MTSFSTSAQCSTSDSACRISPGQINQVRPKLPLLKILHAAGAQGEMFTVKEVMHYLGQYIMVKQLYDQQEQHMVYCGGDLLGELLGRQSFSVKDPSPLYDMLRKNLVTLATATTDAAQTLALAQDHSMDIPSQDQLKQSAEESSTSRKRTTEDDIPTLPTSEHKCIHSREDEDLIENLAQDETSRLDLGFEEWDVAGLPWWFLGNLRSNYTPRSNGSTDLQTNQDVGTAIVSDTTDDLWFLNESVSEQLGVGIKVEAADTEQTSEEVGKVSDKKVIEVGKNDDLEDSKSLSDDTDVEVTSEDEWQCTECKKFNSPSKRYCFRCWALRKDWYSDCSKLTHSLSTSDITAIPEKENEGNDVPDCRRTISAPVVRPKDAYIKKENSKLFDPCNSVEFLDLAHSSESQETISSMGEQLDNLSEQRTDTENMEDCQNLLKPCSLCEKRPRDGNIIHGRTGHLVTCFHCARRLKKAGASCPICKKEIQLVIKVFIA
Target sequence (Q00987 whole entry, looked up): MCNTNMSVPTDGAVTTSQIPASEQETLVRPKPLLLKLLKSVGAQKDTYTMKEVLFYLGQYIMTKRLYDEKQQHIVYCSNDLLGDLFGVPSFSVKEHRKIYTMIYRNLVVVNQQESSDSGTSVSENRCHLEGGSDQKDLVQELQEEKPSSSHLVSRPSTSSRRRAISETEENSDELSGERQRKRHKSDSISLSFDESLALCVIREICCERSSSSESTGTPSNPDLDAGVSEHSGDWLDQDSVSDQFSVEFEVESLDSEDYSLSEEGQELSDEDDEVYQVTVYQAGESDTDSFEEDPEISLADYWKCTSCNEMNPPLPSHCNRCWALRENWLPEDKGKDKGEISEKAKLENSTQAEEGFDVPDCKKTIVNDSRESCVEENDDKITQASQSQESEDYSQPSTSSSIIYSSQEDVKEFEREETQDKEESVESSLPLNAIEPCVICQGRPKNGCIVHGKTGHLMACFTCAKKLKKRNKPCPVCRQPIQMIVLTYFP
Peg3 prom inh = reduces Peg3 promoter-driven luciferase expression in HeLa; HeLa PEG-Prom luciferase reporter, luminescence, overnight; inhibition, % at 20 µM; 1.7% of 360,000 active; AID 588405;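 active = inhibition of at least 50% at 20 µM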
KKLEB tox = reduces viability of KKLEB cystic fibrosis airway cells; KKLEB CF airway cells viability, ATPlite luminescence, overnight; active compounds read low; cells stimulated with P. aeruginosa culture filtrate; activity change (cytotoxicity), % at 5 µM; 0.36% of 360,000 active;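 active = corrected activity change at or below -50% at 5 µM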
LGR2 antag = Drosophila LGR2 receptor signaling inhibition; HEK293 LGR2, CRE-luciferase, bursicon-stimulated, 4 h; inhibition, % at 9.99 µM; 0.35% of 380,000 active;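 active = drop in luminescence signal, shown as inhibition above about 50% in the replicate tests, limit read from the data, passing the limit was not always enough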;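 note: agonist challenge used bursicon conditioned medium at about half maximal strength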
HSP90 inh = inhibitors of HSP90 luciferase refolding in rabbit reticulocyte lysate. inhibition, % at 5.6 µM. luciferase refolding luminescence, 3 h. AID 1789. 0.91% of 290,000 active;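 active = inhibition above the screen-wide mean plus 3 SD, computed separately per campaign, cut at about 16% in these data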;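 note: 0% = DMSO wells and 100% = 60 µM geldanamycin wells; inhibitors lower the luminescence because luciferase stays unfolded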
Mdm2-MdmX conf = confirmation of human Mdm2/MdmX interaction inhibitors | Mdm2-MdmX binding, luminescent assay | shares compounds with Mdm2-MdmX inh | inhibition, % at 8 µM | 55% of 10,000 active; in the data active = inhibition above about 40%
FLuc counter = full-length luciferase inhibition in Mdm2/MdmX counter-screen; inhibition, % at 8 µM; 77% of 6,200 active; shares compounds with Mdm2-MdmX inh; SaOS-2 full-length luciferase counterscreen, luminescence; AID 504607;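 active = mean inhibition at 8 µM reaching about 37%, which flags the compound as non-specific, limit read from the data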;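 note: p53-null SaOS-2 cells with luciferase driven by a doxycycline-inducible promoter; compound on cells about two nights before reading with doxycycline added after day one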
* hit, by the source's call; / = no result given.

SMILES	CF NFkB inh	Mdm2-MdmX inh	Peg3 prom inh	KKLEB tox	LGR2 antag	HSP90 inh	Mdm2-MdmX conf	FLuc counter
CCc1ccc(/C=C/C(=O)c2c(C)cc(C)[nH]c2=O)cc1	34	72*	64*	-10	/	4	48*	31
O=C(Nc1ccc(Cc2ccc(NC(=O)C3CC3)cc2)cc1)C1CC1	17	57*	9	6	2	-3	15	/
C[C@@H]1CN([C@@H](C)CO)C(=O)c2c(c3ccccc3n2C)-c2ccccc2CO[C@H]1CN(C)S(=O)(=O)Cc1ccccc1	/	/	/	/	3	/	/	/
CCC(=O)N1C[C@@H](C)[C@@H](OC)CN(C)C(=O)c2cc(NC(=O)C3CCCCC3)ccc2OC[C@@H]1C	/	/	/	/	5	/	/	/
C[C@H]1CN([C@@H](C)CO)S(=O)(=O)c2ccc(C3=CCCC3)cc2O[C@@H]1CN(C)S(C)(=O)=O	/	/	/	/	-1	/	/	/
O=[N+]([O-])c1cccnc1N1CCC(c2cc(-c3ccc(Cl)cc3Cl)n[nH]2)CC1	6	25	21	4	/	9	/	/
CN(C)CCCN(C(=O)c1ccc(S(=O)(=O)N2CCCCCC2)cc1)c1nc2cc3c(cc2s1)OCO3	9	/	-10	-7	22	/	/	/
CCN1C(=O)c2cccc3c(S(=O)(=O)Nc4ccccc4)ccc1c23	-153	81*	-39	1	/	-1	73*	70*
Nc1nc(-c2ccc(C(=O)O)cc2)cs1	-4	-17	5	1	/	2	/	/
CN(C)CCNC(=O)c1ccc(COc2ccc(Cl)cc2Cl)cc1	26	62*	54*	-28	/	2	18	/
O=C(Nc1ccc(Cl)cc1)Nc1nc(-c2sccc2Br)cs1	2	88*	12	1	-14	0	77*	39*
CCN(CC)S(=O)(=O)c1ccc(C)c(NC(=O)CNCc2ccccc2OC)c1	6	3	7	0	-5	2	/	/
CCCC#Cc1ccc2c(c1)O[C@H](CN(C)C(=O)CN(C)C)[C@@H](C)CN([C@@H](C)CO)S2(=O)=O	/	/	/	/	15	/	/	/
O=C(NCc1ccccc1)C1=C[C@@H](c2csc3ccccc23)C[C@@H](OCCCCO)O1	/	74*	/	/	-4	12	75*	39*
FC(F)(F)c1nnc(-c2ccccc2)nc1Sc1ccccc1	11	52*	72*	-10	/	3	18	/
CCOC(=O)c1sc(NC(=O)CN2C(=O)c3cccc4cccc(c34)C2=O)nc1C	28	73*	-11	-31	/	-1	13	/
O=C(Nc1ccc(OCC(F)(F)C(F)F)c(C(F)(F)F)c1)c1ccc(Cl)cc1	42	92*	25	-40	/	1	85*	34
Cc1ccccc1-c1nnc(-c2ccc(Cl)cc2)o1	-1	-106	-218	-2	-69	-3	/	/
COc1ccc(S(=O)(=O)Nc2ccc3c(c2)[C@@H]2C[C@H](CC(=O)O)O[C@H](CO)[C@@H]2O3)cc1	/	/	/	/	7	/	/	/
Nc1ccccc1C#CC(=O)c1ccccc1	89*	96*	104*	-85*	28	-1	63*	55*
CCOC(=O)C1=C(C)Nc2nc3ccccc3n2C1c1ccccc1 (stereo not drawn)	18	54*	9	0	/	-6	8	/
COc1cc(Cl)cc2c1Sc1ccccc1/C2=C/CCN(C)C	3	69*	11	0	/	0	13	/
C[C@@H]1CN([C@H](C)CO)C(=O)c2cccc(NC(=O)C3CC3)c2O[C@H]1CN(C)C	/	/	/	/	-1	/	/	/
Brc1ccc2ncnc(Nc3ccc(N4CCOCC4)cc3)c2c1	67*	62*	3	2	26	-3	66*	26
COc1ccccc1C(=O)Nc1ccc2c(c1)C(=O)N(C)C[C@@H](OC)[C@H](C)CN(CC1CC1)[C@@H](C)CO2	/	/	/	/	-5	/	/	/

Source: PubChem BioAssay (several laboratories)
